Source: the supplement of paper PMC12045047
A number with no mark means an inactive call.

System: primary human airway basal cells (HBEC, luciferase-transduced)
Assay: proliferation (luciferase bioluminescence) Z score relative to plate mean; higher = more proliferation / more cells, active = 1.96 or more
Settings: donor: 1, library: ENZO Libraries, 4 days
Experimental: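 Primary human bronchial epithelial (airway basal) cells from two donors, lentivirally transduced with pHIV-Luc-ZsGreen, were seeded at 2000 cells/well in 384-well plates in FAD medium with ENZO or Prestwick library compounds and cultured for 4 days. Luciferin was then added and bioluminescence was read as a measure of cell number. Relative light units were converted to Z scores against the plate, and the mean of triplicate wells is reported.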

Row | SMILES | proliferation (0.5 µM) | proliferation (5 µM)
1 | CN(C)c1ccc(/C=C2/C(=O)Nc3ccccc32)cc1 | -0.0148 | 1.43
2 | CC(C)n1cnc2c(NCc3ccccc3)nc(NCCO)nc21 [N9-isopropyl-olomoucine] | -0.31 | -0.285
3 | CCC(C)[C@H](NS(=O)(=O)c1cccc2ccccc12)C(=O)N[C@H](C=O)Cc1c[nH]c2ccccc12 (some centres not stated) | -0.192 | -0.56
4 | O=Nc1ccc(O)c2ncccc12 | -0.683 | -1.09
5 | CC(NC(=O)c1ccccc1/N=C/c1c(O)ccc2ccccc12)c1ccccc1 (configuration not stated) [Sirtinol] | -0.129 | -0.361
6 | O=C(O)c1cc(N(Cc2ccccc2O)Cc2cc(O)ccc2O)ccc1O [Lavendustin A] | -0.351 | -0.457
7 | CCCC(CCC)C(=O)O [Valproic acid] | -0.00583 | -0.171
8 | NC(=O)c1cccnc1 [Nicotinamide] | 0.0934 | 0.119
9 | CO[C@@H]1[C@H](OC(=O)/C=C/C=C/C=C/C=C/C(=O)O)CC[C@]2(CO2)[C@H]1[C@@]1(C)O[C@@H]1CC=C(C)C [Fumagillin] | -1.58 | -0.343
10 | CNC(=O)[C@H](Cc1c[nH]c2ccccc12)NC(=O)[C@@H](CC(=O)NO)CC(C)C | -0.298 | -0.522
11 | O=C(O)c1cc(NCc2cc(O)ccc2O)ccc1O [2-Hydroxy-5-(25-dihydroxybenzylamino)benzoic acid] | -0.149 | -0.503
